Only some compounds are listed: those with a hit (about 2.4% of all), similar ones and a draw of the others.
CHT allo act – human CHT allosteric activation; Q9GZV3; CHT-expressing cells, membrane potential dye, choline EC20; active compounds read high; LV-AA mutant CHT in HEK293 cells; B-score at 10 µM; 0.49% of 310,000 active;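 active = initial fluorescence not abnormally high and integrated response B-score, plate-corrected, over 3 SD above library mean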
Target sequence (Q9GZV3 whole entry, looked up): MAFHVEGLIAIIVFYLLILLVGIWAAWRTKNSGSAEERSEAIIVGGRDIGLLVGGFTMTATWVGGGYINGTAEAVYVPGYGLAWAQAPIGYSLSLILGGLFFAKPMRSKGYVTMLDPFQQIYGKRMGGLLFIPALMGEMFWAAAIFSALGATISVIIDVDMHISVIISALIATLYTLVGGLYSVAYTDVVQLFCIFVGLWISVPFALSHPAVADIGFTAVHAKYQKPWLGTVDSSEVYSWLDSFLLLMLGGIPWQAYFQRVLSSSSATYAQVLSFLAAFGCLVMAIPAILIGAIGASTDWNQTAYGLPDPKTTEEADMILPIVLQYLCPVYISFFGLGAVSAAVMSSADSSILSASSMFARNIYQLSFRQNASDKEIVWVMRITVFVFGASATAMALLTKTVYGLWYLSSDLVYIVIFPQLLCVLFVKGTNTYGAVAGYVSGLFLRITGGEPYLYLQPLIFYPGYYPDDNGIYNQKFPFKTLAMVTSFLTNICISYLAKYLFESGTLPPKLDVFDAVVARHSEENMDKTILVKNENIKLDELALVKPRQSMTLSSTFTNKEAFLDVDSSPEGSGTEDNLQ
TMEM16A inh – inhibitors of mouse TMEM16A calcium-activated chloride channel; Q8BHY3; HEK293 TMEM16A/YFP iodide influx fluorescence, ionomycin; normalized B-score (activity score, 25-100; higher = stronger inhibition) at 10 µM; 1.2% of 310,000 active; AID 588511;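 active = ratio plate-corrected score three or more library SD toward inhibition, starting fluorescence score within five deviations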;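 note: score derived from kinetic fluorescence span divided by baseline fluorescence per well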
TMEM16A act – activates or potentiates the mouse TMEM16A chloride channel. HEK293 TMEM16A/YFP-H148Q/I152L, iodide quench fluorescence; active compounds read low. Q8BHY3. AID 623877. B-score at 10 µM. 0.3% of 340,000 active;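 active = fluorescence-ratio B-score plate-corrected deviation score at least 3 library SD below zero, with starting fluorescence score within 5 deviations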;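 note: channel opened by trigger with iodide after compound preincubation; score built on the fluorescence ratio of max minus min over baseline; more negative score means more quench and so TMEM16A activation or potentiation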
CHT block – inhibits the human high affinity choline transporter | CHT-expressing cells, membrane potential dye, choline response; active compounds read low | B-score at 10 µM | AID 488975 | Q9GZV3 | 0.86% of 310,000 active;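 active = B-score over 3 SD under the library average, and starting fluorescence ratio not unusually high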;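 note: choline stimulus applied at its EC90 after an EC20 pre-addition; B-score computed on integrated fluorescence ratio after choline addition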
CHT block conf – confirmation of human choline transporter CHT inhibitors. shares compounds with CHT block. CHT-expressing cells, choline membrane potential dye; LV-to-AA substituted CHT, HEK293 cells. CHT activity remaining % of control (active compounds read low), % at 10 µM. 70% of 2,400 active. AID 493221;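 active = choline transporter activity left, mean of duplicates at 10 µM, below buffer-only control mean minus 3 SD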;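 note: depolarization triggered by choline at its EC90 following an EC20 pre-addition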
HEK293 MPD ctr – counter-screen for CHT inhibitors: effect in parental HEK293 cells; shares compounds with CHT block; membrane potential dye, choline response; active = decrease or increase beyond buffer ±3SD; membrane potential ratio readout (active if shifted either direction beyond buffer ±3SD; no single direction) at 10 µM; 4% of 2,400 active;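 note: parental cells lack the transporter so any hit is non-specific; ratio is peak minus trough fluorescence over baseline after EC90 choline challenge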
Each line names hits and unclear results; the compound was inactive in the other large screens (follow-up assays come after a bar, where shown).

O=C(c1cn(-c2ccccc2)nc1-c1ccc(Cl)cc1)N1CCOCC1	CHT block -5.56 | CHT block conf 58.7% | HEK293 MPD ctr inactive
CC(NC(=O)c1ccc(NC2=NC3CS(=O)(=O)CC3S2)cc1)c1ccccc1 (stereo not given)	none
COc1cc(NC(=O)CSc2ncnc3sc4c(c23)CCC(C)C4)c(C(=O)O)cc1OC (stereo not given)	CHT block -6.3 | CHT block conf 69.8% | HEK293 MPD ctr inactive
COC(=O)Nc1ccc(S(=O)(=O)N2CCC(C(=O)N3CCCC(C)C3)CC2)cc1 (stereo not given)	none
CCOc1ccc(S(=O)(=O)N(C)CC(=O)NC2CC2)cc1	none
Cc1nn(C)c2ncc(C(N)=O)c(Oc3cccnc3)c12	none
O=C(C1CC1)N1CCc2cc(S(=O)(=O)N(CCO)Cc3ccccc3)ccc21	none
CC(NC(=O)c1cccc(OC2CCN(C(=O)C3CC3)CC2)c1)c1ccc(F)cc1 (stereo not given)	CHT block -6.28 | CHT block conf 37.6% | HEK293 MPD ctr inactive
O=C(Nc1ccc(NC(=O)c2ccc([N+](=O)[O-])cc2[N+](=O)[O-])cc1)c1ccco1	none
O=[N+]([O-])c1ccc(N2CCN(CC3CCCCC3)CC2)cc1	none
O=C(C[n+]1cccc2ccccc21)c1ccc(Cl)cc1	CHT block -8 | CHT block conf 37% | HEK293 MPD ctr inactive
CCC(=O)Nc1cc(SCCO)cc([N+](=O)[O-])c1	TMEM16A inh 100
CC[C@H](CO)Nc1nc(Nc2cccc(Cl)c2)c2ncn(C(C)C)c2n1	CHT block -8.96 | CHT block conf 48.1% | HEK293 MPD ctr inactive
COc1ccc(NC(=O)COC(=O)c2c3c(nc4ccccc24)CCCC3)cc1	none
O=C(COC(=O)C1(c2ccccc2F)CCCC1)N1CCN(C(=O)c2ccco2)CC1	CHT block -5.4 | CHT block conf 68% | HEK293 MPD ctr inactive
NC(=O)CCCn1c(C(=O)c2cc(Cl)c(N)c(Cl)c2)c2ccc(C(F)(F)F)cc2[n+]1[O-]	CHT block -10 | CHT block conf -1.6% | HEK293 MPD ctr inactive
CCCn1c(CN2CCN(c3cccc(Cl)c3)CC2)nc2c1c(=O)n(C)c(=O)n2C	CHT block -11 | CHT block conf -13% | HEK293 MPD ctr inactive
COCC1CCN(C(=O)c2cc(COc3cccc4cnccc34)on2)CC1	none
CC(C)(C)CC(=O)NCCc1csc(-c2ccccc2)n1	CHT block -5.3 | CHT block conf 55% | HEK293 MPD ctr inactive
Nc1ccn(CC(=O)N[C@H](CO)Cc2c[nH]c3ccccc23)c(=O)n1	none (no result: CHT allo act, TMEM16A inh, CHT block)
CCOc1ccc(/C=C2\SC(=S)N(NS(=O)(=O)c3ccccc3)C2=O)cc1OC	CHT block -5.8 | CHT block conf 56% | HEK293 MPD ctr inactive
CCN(CC(=O)NCc1cccs1)C(=O)COc1ccc(C(N)=O)cc1	none (no result: CHT allo act, TMEM16A inh, CHT block)
CC1CCCCC1NC(=O)c1ccc(S(=O)(=O)N2CCCC2)cc1 (stereo not given)	CHT block -5.4 | CHT block conf 7.2% | HEK293 MPD ctr inactive
CN1CCN(Cc2c(C#N)c3ccccc3n2C)CC1	none
COC(=O)c1sc(NC(=O)c2ccc([N+](=O)[O-])o2)c(C#N)c1C	CHT block -8 | CHT block conf 62% | HEK293 MPD ctr 2.5
Cc1ccc(NC(=S)Nc2ccc3nc(-c4ccccn4)c(-c4ccccn4)nc3c2)cc1C	CHT block -5.3 | CHT block conf 60% | HEK293 MPD ctr inactive
O=c1c(-c2ccccc2)c[nH]n1-c1cccc([N+](=O)[O-])c1	CHT block -6.2 | CHT block conf 45% | HEK293 MPD ctr inactive
c1ccc(N2CCN(Cc3ccnc4ccccc34)CC2)cc1	CHT block -10.9 | CHT block conf inactive | HEK293 MPD ctr inactive
CC(=O)N1c2ccc(S(=O)(=O)NCCC(=O)NC3CCCCCC3)cc2CC1C (stereo not given)	none
CCC1=C(c2cc(OC)c(OC)c(OC)c2)C2(CCCC2)C(=O)O1	none
O=C(N/N=C/c1cccs1)c1n[nH]c2c1CCCC2	CHT block -6.02 | CHT block conf inactive | HEK293 MPD ctr inactive
CN1CCCC1CCNc1ccc2oc3ccccc3c(=O)c2c1 (stereo not given)	none (no result: TMEM16A act)
O=C(Cn1ncc2c3ccccc3n(Cc3ccccc3)c2c1=O)NCCCN1CCCC1	CHT block -9.05 | CHT block conf 24.6% | HEK293 MPD ctr inactive
COc1ccc(-c2nc(CN3CCN(C(=O)c4ccco4)CC3)c(C)o2)c(OC)c1C	none
COc1cccc(/C=N/NC(=O)C(=O)NCc2cccnc2)c1OC	CHT block -5.9 | CHT block conf inactive | HEK293 MPD ctr inactive
Cc1ccc(C(=O)N/C(=C\c2ccc(Cl)cc2)C(=O)NCC2CCCO2)cc1 (stereo not given)	none
CN(C)c1ccnc(Oc2ccccc2)c1C#N	none (no result: CHT allo act, TMEM16A inh, CHT block)
CCOC(=O)c1sc2ncnc(N3CCN(c4ccc(OC)cc4)CC3)c2c1C	none
COc1ccc(OC)c(/C=C2\SC(=S)N(NS(=O)(=O)c3ccccc3)C2=O)c1	CHT block -6.3 | CHT block conf 57% | HEK293 MPD ctr inactive
CCOC(=O)CSCc1c(C#N)c2ccccc2n1C	CHT block -6.8 | CHT block conf inactive | HEK293 MPD ctr inactive
CSc1cccc(CNC(=O)C2CCC(=O)N(CC3CCCCC3)C2)c1 (stereo not given)	none
O=C(Nc1nnc(C2=COCCO2)o1)c1ccc(S(=O)(=O)N2CCCCC2)cc1	none
CCS(=O)(=O)N1CCN(c2ncnc3sc(C)c(C)c23)CC1	none
CCNS(=O)(=O)c1c(C)cc(N2CCCC2=O)cc1C	none
Cc1c(C(=O)Nc2ccc(S(=O)(=O)NCC3CCCO3)cc2)cccc1[N+](=O)[O-] (stereo not given)	CHT block -5.17 | CHT block conf 41.3% | HEK293 MPD ctr inactive
O=C1OCCC1Sc1nc(-c2ccccc2)cs1 (stereo not given)	CHT block -9.1 | CHT block conf 39% | HEK293 MPD ctr inactive
Cc1cc(NC(=O)c2ccc(F)cc2)n(-c2ccccn2)n1	none
CN(c1ccc(O)cc1)c1nc(-c2cccs2)cs1	TMEM16A inh 25, CHT block -5.1 | CHT block conf 70% | HEK293 MPD ctr inactive
O=C(OCc1nc2ccsc2c(=O)[nH]1)c1ccc(Cl)nc1	none
COc1ccccc1CC(=O)N1CCN(c2cccc(C(F)(F)F)c2)CC1	CHT block -6.27 | CHT block conf inactive | HEK293 MPD ctr inactive
COc1cc(OC)c(-c2nnc(-c3ccc(OC)c(OC)c3OC)o2)cc1OC	none
N/C(CN1CCSCC1)=N\OCc1c(F)cccc1Cl	none
CC1Cc2nc(SCC(=O)N3CCCc4ccccc43)n(C)c(=O)c2S1 (stereo not given)	CHT block -7.59 | CHT block conf 23.6% | HEK293 MPD ctr inactive

From PubChem BioAssay
